Experimental data reported in ChEMBL document CHEMBL3433997, “St. Jude Leishmania screening dataset” (2016).

How the values were obtained:
Assay type in all cases: functional
[1] = target: Solute carrier family 2, facilitated glucose transporter member 1 (Homo sapiens) (UniProt P11166); assay: ST_JUDE_LEISH: Cytotoxicity at 2uM final concentration against transgenic Leishmania Mexicana promastigotes LmGLUT1 that are glucose transport deficient and complemented with the human glucose transporter GLUT1. Activity is measured by DNA content using SYBR green in vitro
[2] = target: Hexose transporter 1 (Plasmodium falciparum) (UniProt O97467); assay: ST_JUDE_LEISH: Cytotoxicity at 2uM final concentration against transgenic Leishmania Mexicana promastigotes LmPfHT that are glucose transport deficient and complemented with the Plasmodium falciparum hexose transporter. Activity is measured by DNA content using SYBR green in vitro
[3] = target: Glucose transporter (Leishmania mexicana) (UniProt O61059); assay: ST_JUDE_LEISH: Cytotoxicity at 2uM final concentration against transgenic Leishmania Mexicana promastigotes LmGT2 that are glucose transport deficient and complemented with the L. Mexicana glucose transporter 2. Activity is measured by DNA content using SYBR green in vitro

Chain of Solute carrier family 2, facilitated glucose transporter member 1 (Homo sapiens) (P11166 whole entry): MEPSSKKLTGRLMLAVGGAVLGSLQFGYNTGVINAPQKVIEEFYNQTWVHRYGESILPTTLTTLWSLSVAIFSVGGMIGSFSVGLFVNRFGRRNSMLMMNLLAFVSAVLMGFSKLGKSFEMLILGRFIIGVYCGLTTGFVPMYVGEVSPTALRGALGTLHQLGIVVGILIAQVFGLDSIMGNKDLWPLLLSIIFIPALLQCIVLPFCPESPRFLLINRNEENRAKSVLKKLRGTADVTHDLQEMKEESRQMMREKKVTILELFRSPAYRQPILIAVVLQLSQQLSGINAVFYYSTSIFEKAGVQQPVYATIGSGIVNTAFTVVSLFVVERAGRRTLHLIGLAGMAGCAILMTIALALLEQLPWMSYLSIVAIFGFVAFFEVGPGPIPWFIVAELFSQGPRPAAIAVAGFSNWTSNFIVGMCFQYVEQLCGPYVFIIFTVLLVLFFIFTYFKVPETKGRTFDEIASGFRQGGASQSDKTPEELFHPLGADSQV

Compound | inhibition [1] | inhibition [2] | inhibition [3]
Cc1ccc2nc3sc(C(=O)NCCCN4CCC(N5CCCCC5)CC4)cc3cc2c1 | -0.92% | 3.13% | 3.19%
Cc1cccc2nc(-c3cccc(-c4ccc(CNCCc5ccncc5)cc4)c3)[nH]c12 | 0.46% | -0.37% | -0.84%
CN1CCN(CCCSc2ccc3c(c2)ncn3-c2cc(OCc3ccccc3C(F)(F)F)c(C(N)=O)s2)CC1 | 8.47% | 11.1% | 0.97%
CCCCC(NCC)c1ccc(OCCOc2ccc(C(CCCC)NCC)cc2)cc1 (stereo not given) | 81.2% | 41.5% | 106%
CC(C)C[C@H](NC(=O)c1ccc(OCCN2CCOCC2)cc1)C(=O)NC(/C=N/N1CCCC1=O)C(C)C (stereo not given in full) | 2.27% | 3.56% | 2.49%
O=C(Nc1cccc(-c2cccc(-c3nc4cc(F)ccc4[nH]3)c2)c1)c1ccncc1 | 0.54% | 0.29% | 0.2%
COc1ccc(CCNC(=O)c2cc(C)ccc2O)cc1-c1ccc(C(C)(C)C)cc1 | 4.36% | 2.89% | 4.35%
Nc1nc(N)c2c(ccc3c2ccn3Cc2ccc(-c3ccccc3)cc2)n1 | 113% | 113% | 113%
COc1ccc(N2C(N)=NC(N)=NC2(C)C)cc1 | 1.65% | 3.07% | 2.77%
COc1cccc2sc(Nc3nc(-c4ccccn4)cs3)nc12 | 0.13% | 1.96% | 2.52%
Cc1ccc(F)c(OCC2CCN(c3ccc(C(=O)NC4CC4)cn3)CC2)c1 | 3.7% | 2.89% | -1.65%
Oc1nc(Cc2ccccc2)nc2ccc(Cl)cc12 | 2.13% | 2.54% | 4.12%
Oc1ccc2ncnc(Nc3ccc(OCc4cccc(F)c4)c(Cl)c3)c2c1 | -2.81% | -0.64% | -1.78%
CCCNCc1ccc(-c2ccc(CN(Cc3cnc(C)cn3)C(=O)c3nn(-c4ccccc4)nc3C)cc2)nc1 | 2.69% | 0.9% | -6.47%
O=C(Nc1ccc(-c2ccc(-c3nc4cc(C(F)(F)F)ccc4[nH]3)s2)cc1)c1ccoc1 | 0.13% | -0.79% | -1.02%
COc1ccc(NC(=O)NC2CCN(c3ccnc4ccccc34)C2)cc1 (stereo not given) | 0.52% | 0.7% | 2.29%
O=C(Cn1c(CCc2cccc(F)c2F)cc(=O)c2cccnc21)N(CCN1CCCC1)Cc1ccc(-c2ccc(C(F)(F)F)cc2)cc1 | 2.13% | 2.76% | 1.23%
CCn1c(-c2nonc2N)nc2cnc(Oc3cccc(NC(=O)c4ccc(OCCN(C(C)C)C(C)C)cc4)c3)cc21 | 15.1% | 18.2% | 5.45%
COc1ccc(CNC(=O)Nc2cc3cc(-c4ccc(CN(C)C)cc4)ccc3n3c(C)nnc23)cc1 | 4.84% | 2.93% | 3.32%
CC(C)CNCc1cccc(-c2cccc(CN(CCN(C)C)C(=O)NCCc3ccccc3)c2)c1 | -1.09% | -0.75% | -4.18%
CN(C)CCNC(=O)c1csc(Nc2ccc(Cl)c(Cl)c2)n1 | 0.89% | 1.38% | 2.28%
CCc1cccc2c(C#N)cn(CC(=O)NCCc3ccccc3)c12 | 6.99% | 9.88% | 9.25%
CCCC(CC)n1ccc2c3c(N)nc(N)nc3ccc21 (stereo not given) | 70.5% | 76.3% | 57.8%
N#Cc1cccc(CN2CCCN(Cc3ccc(C(=O)Nc4ccc(Cl)cc4)cc3)CC2)c1 | 4.41% | 5.4% | -0.06%
CCOc1cc(C(=O)NCCCN2CCN(c3cccc(Cl)c3)CC2)ccc1-c1nc2cc(Cl)c(F)cc2[nH]1 | -0.54% | -0.11% | -0.18%

Compound | inhibition [1] | inhibition [2] | inhibition [3]
CCOc1cc(C(=O)Nc2ccccc2N2CCN(S(C)(=O)=O)CC2)cc(OCC)c1OCC | 3.72% | 3.96% | 3.43%
COc1ccc(CCNCCCCCCNCCc2ccc(-c3ccccc3)cc2)cc1OC | 92.8% | 94.9% | 49.7%
CCNc1cc(C(=O)N[C@@H](Cc2ccccc2)[C@H](O)CN[C@H](C)c2ccccc2)cc(N2CCCC2=O)c1 | 4.44% | 3.88% | -0.89%
Cn1nc(-c2ccccc2F)c2cc(C(=O)NC3CCN(Cc4ccccc4)CC3)sc21 | -0.18% | -1.6% | -1.7%
CCNc1cc(C(=O)N[C@@H](Cc2ccc(F)c(F)c2)[C@H](O)CNCc2cccc(OC)c2)cc(N2CCCCS2(=O)=O)c1 | -0.26% | 0.17% | -0.12%
CCOC(=O)c1ccc(NC(=O)N(Cc2ccc(-c3ccc(CN4CCNCC4)cc3)cc2)C2CCN(Cc3ccccc3)CC2)cc1 | 3.61% | 2.86% | -1.08%
CC(=O)c1cccc(NC(=O)N2CCCN(CCCCCNC(=O)/C=C/c3ccc(Cl)c(Cl)c3)CC2)c1 | -1.7% | -0.03% | -0.6%
O=C(Nc1ccc(OC2CCN(CC3CC3)CC2)c(Cl)c1)c1ccc2ncccc2c1 | 8.41% | 9.49% | 7.58%
CC(=O)Nc1nc(C(=O)Nc2cccc(-c3ccc4c(cnn4CC4CC4)c3)c2)cs1 | 1.74% | 1.84% | 2.13%
Cc1[nH]c(C)c(-c2ccc(OCc3cc(F)cc(F)c3)nc2)c(=O)c1Cl | 5.4% | 4.58% | 2.08%
CN(C)c1ccc(CN2CCCCC(NC(=O)c3cc(-c4ccccc4F)cs3)C2)cc1 (stereo not given) | -0.57% | -0.62% | -7.76%
OC(CNc1ccnc(Nc2cccc(Cl)c2)n1)c1ccc(C(F)(F)F)cc1 (stereo not given) | 9.21% | 7.14% | 5.22%
Cc1cc(=NN=Cc2ccccc2)c2cc(C(F)(F)F)ccc2[nH]1 | 8.02% | 8.87% | 6.17%
O=C(Nc1ccc(OC2CCN(Cc3ccsc3)C2)c(Cl)c1)c1cccs1 (stereo not given) | 2.98% | 3.61% | 2.52%
Cc1ccccc1CCNC(=O)c1ccc(N2CCN(c3ccncc3)CC2)nc1 | 3.94% | 1.96% | 0.46%
CCOc1cc(NCCSCc2nc[nH]c2C)nc2ccccc12 | -1.28% | -0.61% | -3.84%
Cc1cc(NC(=O)NCCN2CCC(NS(=O)(=O)c3ccccc3F)CC2)c2ccccc2n1 | 1.57% | 2.12% | 0.24%
CNC(=O)C(C)N(c1ccc(Cl)cc1)c1nc(C(C)(C)C)cs1 (stereo not given) | -1.9% | -2.14% | 3.15%
c1cc2[nH]c(CCCCc3nc4cc(C5=N[C@H]6CCCC[C@H]6N5)ccc4[nH]3)nc2cc1C1=N[C@H]2CCCC[C@H]2N1 | 10.1% | 9.08% | 8.87%
CCNc1cc(C(=O)N[C@@H](Cc2ccccc2)[C@H](O)CNC(C)Cc2cccc(Cl)c2)cc(N2CCCCS2(=O)=O)c1 (stereo not given in full) | 0.81% | 2.5% | -1.63%
Cc1ccc(C)c(-n2c(SCC(=O)Nc3ccc(C(N)=O)cc3)nnc2-c2cccc(Cl)c2)c1 | 11.3% | 11.6% | 10.4%
O=C(Nc1ccncc1)c1cc(C(=O)Nc2ccncc2)cc([N+](=O)[O-])c1 | -0.17% | -3.19% | -0.41%
Cc1nc2nc(N)nc(N)c2c(C)c1Cc1ccc(Cl)cc1 | 33.4% | 43.3% | 28.7%
CCNc1cc(C(=O)N[C@@H](Cc2ccccc2)[C@H](O)CNCC(C)C)cc(N2CCCC2=O)c1 | 2.24% | 1.42% | -1.69%
COc1ccccc1C(C)NCC(=O)Nc1ccccc1Sc1ccccc1 (stereo not given) | 0.18% | 0.01% | 1.44%
